Our source for the sensor-assay potency score (higher = more potent) values is the OligoGym collection.
Note: reference of the scale not given here.

One assay deals with CCDC102B. The assay is described as follows: pooled miR-30 sensor sort-seq; sequence = guide strand. As to conditions: shRNA.
The sequence TTTGTGACATCTTGAAATCAGG displayed a sensor-assay potency score (higher = more potent) of -1.26.

Take TAACATTAGCTTCTAATGCCTC: the sensor-assay potency score (higher = more potent) was -0.718.

For the sequence TTGCATTTCATCATTATGTTGA, the sensor-assay potency score (higher = more potent) turned out to be 0.234.

Take TTCACCTGGATCTTCAGCCTTC: the sensor-assay potency score (higher = more potent) was found to be 0.0425.

Regarding TAATCTATTTTTCTTATCCAAA, the sensor-assay potency score (higher = more potent) was -1.3.

ATCAACACCATCTAGATTGGGC: the sensor-assay potency score (higher = more potent) amounted to 0.0383.

For TTTGTTAATACAACCTGCCATC, the sensor-assay potency score (higher = more potent) is -1.01.

TTAACTCACAAATCACTCTGTC: the sensor-assay potency score (higher = more potent) is 0.63.

TTATTCTGAGTTGTCTTCCTTC showed a sensor-assay potency score (higher = more potent) of 0.72.

TTGTTGAATAAATCAACACCAT came in with a sensor-assay potency score (higher = more potent) of -0.659.

The sequence TTCAGCTCGAACTTTACTCCAT had a sensor-assay potency score (higher = more potent) of 0.199.

A further assay deals with CCDC105. The description is as above. Particulars: shRNA.
TTGAGTAGGACCTCTGATTTTT showed a sensor-assay potency score (higher = more potent) of -1.1.

TTCGCTGAGCCTGTGGTCGGTG gave a sensor-assay potency score (higher = more potent) of -0.476.

In turn, TTTTCTGACCCTGTGTGCGTGG gave a sensor-assay potency score (higher = more potent) of -0.545.

For the sequence TTGCGCACTTCGCTGAGCCTGT, the sensor-assay potency score (higher = more potent) is -0.764.

Regarding TTAATCTTTCCTTCAGCTCCAA, the sensor-assay potency score (higher = more potent) was 0.0783.

With TTGGACTCGACCAACAACCGCT, the sensor-assay potency score (higher = more potent) is -0.0723.

Sequence TATCTGCAGCTGTTGCTCCCGG displayed a sensor-assay potency score (higher = more potent) of -0.913.

Regarding TTCAGCTCCAAGGTCTCGCTCG, the sensor-assay potency score (higher = more potent) is -0.194.

In turn, TATATTTCGTACACCGGAGGAT displayed a sensor-assay potency score (higher = more potent) of 0.16.

For TTTTTCCATATCTCTCTCCATT, the sensor-assay potency score (higher = more potent) is -1.2.

TTTGCCATTTCTACCAAGGTGT yielded a sensor-assay potency score (higher = more potent) of -0.502.

Take TAATCTTTCCTTCAGCTCCAAG: the sensor-assay potency score (higher = more potent) is -0.875.

The target of the next assay is CCDC111. The assay is described as above. Particulars: shRNA.
TTGTCGATGAAATAGTCTCCAG had a sensor-assay potency score (higher = more potent) of -1.27.

Sequence TAAAAGCTTGAGCTTGTCGATG came in with a sensor-assay potency score (higher = more potent) of -0.777.

For the sequence TATAGTAAAACCAAAATTCAGC, the sensor-assay potency score (higher = more potent) was -0.935.

In turn, TAAACCAGTAATTCTTCTGGGA gave a sensor-assay potency score (higher = more potent) of 0.0581.

TTTGATGATTTATATAGCCGAA: the sensor-assay potency score (higher = more potent) was -0.728.

For the sequence TTGTAAACTCTTCTTCCTCTTT, the sensor-assay potency score (higher = more potent) was -0.271.

Turning to TATTTCTTGTATAAACTCCGAG, the sensor-assay potency score (higher = more potent) was -0.0493.

The sequence TTTTATTGAAAGAAAATCCTTG yielded a sensor-assay potency score (higher = more potent) of 0.279.

Another assay has as its target CCDC124. The assay is described as above. Particulars: shRNA.
Sequence TGACGTGTTTGTCGTCGTCCTT registered a sensor-assay potency score (higher = more potent) of -0.925.

TTGAGCTTGGAGTCCTCCTCCT returned a sensor-assay potency score (higher = more potent) of -0.0303.

Take TTGTTTGAGCCGCGGCAGCTGG: the sensor-assay potency score (higher = more potent) was -1.54.

TGAGCTTGGAGTCCTCCTCCTC: the sensor-assay potency score (higher = more potent) was -1.05.

TTCTCTTGTTTGAGCCGCGGCA: the sensor-assay potency score (higher = more potent) is -0.945.

Consider TAGGCGCTGCGTCTCCTTCTTA, for which the sensor-assay potency score (higher = more potent) is -1.03.

For TTGAGCAGCTGTTTCAGCTGCG, the sensor-assay potency score (higher = more potent) amounted to 0.469.

With TCGTCGTCCTTCCAGTAGGCAT, the sensor-assay potency score (higher = more potent) is -1.51.

TCTGCTTCTTGGCATCAGCGGC registered a sensor-assay potency score (higher = more potent) of -1.05.
